Holding throughout (test): DAPPL (digital affinity profiling via proximity ligation, sequencing); 10 mM Tris-HCl pH 7.5, 50 mM NaCl, 1 mM DTT, 4% glycerol, room temperature, 30 min; GST-TFs on glutathione beads, 16-mer random dsDNA library, 0.1% formaldehyde crosslink after washing; high values mean tight binding
Assay [1] addresses T1, FEV (Homo sapiens, UniProt Q99581 1-238).
T1 sequence: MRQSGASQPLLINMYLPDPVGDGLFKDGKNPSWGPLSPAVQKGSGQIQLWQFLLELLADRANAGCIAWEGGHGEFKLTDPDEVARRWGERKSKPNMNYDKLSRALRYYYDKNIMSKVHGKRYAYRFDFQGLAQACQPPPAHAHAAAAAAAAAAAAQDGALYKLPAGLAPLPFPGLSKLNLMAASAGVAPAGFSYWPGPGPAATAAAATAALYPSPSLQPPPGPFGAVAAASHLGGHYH
The settings on record: protein: recombinant; tags: N-terminal GST; dsDNA, one strand shown. An outline of the steps:
(§1)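 Human transcription factors were made in yeast as GST fusions, captured on glutathione beads and barcoded with DNA. With a tag-only sample included, the pool was incubated with 200 nmole of a random double-stranded 16-mer DNA library in Tris/NaCl/DTT/glycerol buffer at room temperature for 30 min, then crosslinked with 0.1% formaldehyde after washing, ligated by proximity, amplified and sequenced. For binding signal, each hexamer's read frequency for a factor is divided by its frequency for the tag-only sample.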

Assay [2] deals with ETV5 (Homo sapiens, UniProt P41161 1-510). The settings on record: protein: recombinant; tags: N-terminal GST; dsDNA, one strand shown. The method, boiled down:
as §1

Assay [3] concerns the target HSF1 (Homo sapiens, UniProt Q00613 1-529). The settings on record: protein: recombinant; tags: N-terminal GST; chain copies: 3; dsDNA, one strand shown. An outline of the steps:
as §1

The target in assay [4] is T2, SPIC (Homo sapiens, UniProt Q8N5J4 1-248).
T2 sequence: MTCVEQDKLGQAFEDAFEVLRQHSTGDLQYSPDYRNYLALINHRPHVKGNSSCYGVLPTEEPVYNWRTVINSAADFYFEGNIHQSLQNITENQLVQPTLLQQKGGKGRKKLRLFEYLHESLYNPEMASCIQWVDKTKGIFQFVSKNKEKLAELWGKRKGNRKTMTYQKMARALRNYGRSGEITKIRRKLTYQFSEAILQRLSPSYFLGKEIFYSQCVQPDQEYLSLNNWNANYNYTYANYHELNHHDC
The settings on record: protein: recombinant; tags: N-terminal GST; dsDNA, one strand shown. An outline of the steps: as §1

The target in assay [5] is ELF4 (Homo sapiens, UniProt Q99607 1-663). Particulars: protein: recombinant; tags: N-terminal GST; dsDNA, one strand shown. The method, boiled down: as §1
In assay [6] the target is T3, ELK4 (Homo sapiens, UniProt P28324-2 1-405).
T3 sequence: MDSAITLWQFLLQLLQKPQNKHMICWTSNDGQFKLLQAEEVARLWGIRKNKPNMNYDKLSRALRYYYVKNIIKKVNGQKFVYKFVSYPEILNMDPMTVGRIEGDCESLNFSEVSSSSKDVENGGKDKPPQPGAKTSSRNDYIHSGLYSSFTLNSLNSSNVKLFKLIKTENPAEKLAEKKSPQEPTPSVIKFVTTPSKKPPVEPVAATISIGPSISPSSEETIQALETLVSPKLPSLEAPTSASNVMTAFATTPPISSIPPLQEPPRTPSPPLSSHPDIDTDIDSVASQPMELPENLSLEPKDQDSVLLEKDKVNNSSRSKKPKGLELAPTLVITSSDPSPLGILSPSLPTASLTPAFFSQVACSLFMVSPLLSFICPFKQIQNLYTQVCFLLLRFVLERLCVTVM
Particulars: protein: recombinant; tags: N-terminal GST; dsDNA, one strand shown. The method, boiled down: as §1

In assay [7] the target is T4, ETV2 (Homo sapiens, UniProt O00321 1-342).
T4 sequence: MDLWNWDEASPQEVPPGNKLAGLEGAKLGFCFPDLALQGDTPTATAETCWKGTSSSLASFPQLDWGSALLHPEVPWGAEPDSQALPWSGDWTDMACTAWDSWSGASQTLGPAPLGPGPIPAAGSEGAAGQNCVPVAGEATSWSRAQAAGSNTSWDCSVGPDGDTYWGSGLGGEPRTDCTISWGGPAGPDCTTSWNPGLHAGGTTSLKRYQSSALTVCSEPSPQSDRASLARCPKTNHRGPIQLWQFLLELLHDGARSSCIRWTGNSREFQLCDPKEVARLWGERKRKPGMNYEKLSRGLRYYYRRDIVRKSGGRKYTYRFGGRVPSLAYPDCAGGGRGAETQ
The settings on record: protein: recombinant; tags: N-terminal GST; dsDNA, one strand shown. The method, boiled down: as §1

The target of assay [8] is T5, ELF3 (Homo sapiens, UniProt P78545 1-371).
T5 sequence: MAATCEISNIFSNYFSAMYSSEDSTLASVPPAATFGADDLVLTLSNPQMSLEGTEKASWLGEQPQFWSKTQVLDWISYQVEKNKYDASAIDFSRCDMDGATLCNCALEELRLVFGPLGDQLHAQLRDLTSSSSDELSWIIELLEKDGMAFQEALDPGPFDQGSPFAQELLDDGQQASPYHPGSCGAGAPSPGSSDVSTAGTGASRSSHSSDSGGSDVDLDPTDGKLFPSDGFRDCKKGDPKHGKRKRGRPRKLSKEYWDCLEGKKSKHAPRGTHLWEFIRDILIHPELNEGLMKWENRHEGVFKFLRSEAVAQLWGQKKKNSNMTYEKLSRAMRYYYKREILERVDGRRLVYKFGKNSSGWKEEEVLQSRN
Particulars: protein: recombinant; tags: N-terminal GST; dsDNA, one strand shown. The method, boiled down:
as §1

Assay [9] deals with CRX (Homo sapiens, UniProt O43186 1-299). Particulars: protein: recombinant; tags: N-terminal GST; dsDNA, one strand shown. An outline of the steps:
as §1

Assay [10] deals with ETV1 (Homo sapiens, UniProt P50549 1-477). Particulars: protein: recombinant; tags: N-terminal GST; dsDNA, one strand shown. An outline of the steps:
as §1

For assay [11], the target named is T6, ERF (Homo sapiens, UniProt P50548 1-548).
T6 sequence: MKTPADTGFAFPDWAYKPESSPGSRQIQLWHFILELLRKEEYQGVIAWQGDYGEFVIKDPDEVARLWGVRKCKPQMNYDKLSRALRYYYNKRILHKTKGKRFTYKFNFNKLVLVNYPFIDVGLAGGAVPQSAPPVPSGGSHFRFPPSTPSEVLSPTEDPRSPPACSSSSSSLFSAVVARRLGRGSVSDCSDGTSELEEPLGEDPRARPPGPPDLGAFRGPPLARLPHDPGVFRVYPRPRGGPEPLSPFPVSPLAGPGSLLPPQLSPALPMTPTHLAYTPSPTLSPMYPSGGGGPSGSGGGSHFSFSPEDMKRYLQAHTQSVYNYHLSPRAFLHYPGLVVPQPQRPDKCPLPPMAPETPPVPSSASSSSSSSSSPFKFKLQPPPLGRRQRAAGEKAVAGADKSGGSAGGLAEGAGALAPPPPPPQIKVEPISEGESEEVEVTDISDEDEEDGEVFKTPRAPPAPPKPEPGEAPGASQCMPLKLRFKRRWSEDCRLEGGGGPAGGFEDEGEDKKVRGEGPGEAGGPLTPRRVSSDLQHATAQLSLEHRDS
Particulars: protein: recombinant; tags: N-terminal GST; dsDNA, one strand shown. The method, boiled down:
as §1

Assay [12] deals with T7, ETV3L (Homo sapiens, UniProt Q6ZN32 1-361).
T7 sequence: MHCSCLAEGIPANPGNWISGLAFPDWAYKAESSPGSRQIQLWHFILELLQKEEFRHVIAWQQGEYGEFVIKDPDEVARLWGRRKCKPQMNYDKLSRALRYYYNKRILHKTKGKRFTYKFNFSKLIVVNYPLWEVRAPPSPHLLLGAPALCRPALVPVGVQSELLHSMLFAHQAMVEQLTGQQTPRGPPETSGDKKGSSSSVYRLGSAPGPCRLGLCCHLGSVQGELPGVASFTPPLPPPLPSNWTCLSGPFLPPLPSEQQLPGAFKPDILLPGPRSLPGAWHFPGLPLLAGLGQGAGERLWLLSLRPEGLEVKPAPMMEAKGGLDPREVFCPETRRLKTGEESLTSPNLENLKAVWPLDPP
Particulars: protein: recombinant; tags: N-terminal GST; dsDNA, one strand shown. An outline of the steps:
as §1

In assay [13] the target is T8, ETS2 (Homo sapiens, UniProt P15036 1-469).
T8 sequence: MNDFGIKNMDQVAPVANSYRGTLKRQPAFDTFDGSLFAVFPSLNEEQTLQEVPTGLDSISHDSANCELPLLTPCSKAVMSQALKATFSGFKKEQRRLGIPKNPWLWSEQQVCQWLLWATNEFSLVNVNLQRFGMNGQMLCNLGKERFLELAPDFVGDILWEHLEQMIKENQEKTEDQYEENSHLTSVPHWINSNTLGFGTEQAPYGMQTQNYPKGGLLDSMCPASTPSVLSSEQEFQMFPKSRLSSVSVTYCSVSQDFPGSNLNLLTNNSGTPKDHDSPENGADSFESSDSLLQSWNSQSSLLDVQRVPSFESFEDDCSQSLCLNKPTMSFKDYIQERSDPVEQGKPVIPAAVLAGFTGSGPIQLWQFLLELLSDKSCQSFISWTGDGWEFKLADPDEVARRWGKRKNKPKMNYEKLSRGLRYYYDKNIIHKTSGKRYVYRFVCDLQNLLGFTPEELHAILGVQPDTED
Particulars: protein: recombinant; tags: N-terminal GST; dsDNA, one strand shown. The method, boiled down: as §1

The target of assay [14] is T9, SPDEF (Homo sapiens, UniProt O95238 1-335).
T9 sequence: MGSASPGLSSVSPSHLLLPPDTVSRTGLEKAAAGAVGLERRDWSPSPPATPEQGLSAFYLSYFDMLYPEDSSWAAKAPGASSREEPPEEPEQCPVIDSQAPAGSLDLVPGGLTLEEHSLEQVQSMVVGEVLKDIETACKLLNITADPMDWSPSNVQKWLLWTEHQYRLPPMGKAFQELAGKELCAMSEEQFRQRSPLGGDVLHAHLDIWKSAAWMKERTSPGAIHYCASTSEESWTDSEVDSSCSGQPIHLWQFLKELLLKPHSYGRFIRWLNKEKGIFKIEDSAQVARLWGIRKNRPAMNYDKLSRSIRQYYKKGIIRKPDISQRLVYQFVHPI
Particulars: protein: recombinant; tags: N-terminal GST; dsDNA, one strand shown. An outline of the steps:
as §1

For assay [15], the target named is T10, ETV7 (Homo sapiens, UniProt Q9Y603 1-341).
T10 sequence: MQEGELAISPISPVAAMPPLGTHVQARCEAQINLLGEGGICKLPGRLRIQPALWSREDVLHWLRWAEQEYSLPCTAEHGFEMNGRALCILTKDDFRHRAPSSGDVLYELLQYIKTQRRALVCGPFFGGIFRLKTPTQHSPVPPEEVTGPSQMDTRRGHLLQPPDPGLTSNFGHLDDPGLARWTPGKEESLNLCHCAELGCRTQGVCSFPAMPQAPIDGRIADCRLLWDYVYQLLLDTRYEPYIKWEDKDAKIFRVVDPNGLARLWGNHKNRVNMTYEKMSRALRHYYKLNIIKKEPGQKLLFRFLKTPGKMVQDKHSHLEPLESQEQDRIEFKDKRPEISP
Particulars: protein: recombinant; tags: N-terminal GST; dsDNA, one strand shown. The method, boiled down: as §1

Assay [16] has as its target T11, ELF5 (Homo sapiens, UniProt Q9UKW6-2 1-255).
T11 sequence: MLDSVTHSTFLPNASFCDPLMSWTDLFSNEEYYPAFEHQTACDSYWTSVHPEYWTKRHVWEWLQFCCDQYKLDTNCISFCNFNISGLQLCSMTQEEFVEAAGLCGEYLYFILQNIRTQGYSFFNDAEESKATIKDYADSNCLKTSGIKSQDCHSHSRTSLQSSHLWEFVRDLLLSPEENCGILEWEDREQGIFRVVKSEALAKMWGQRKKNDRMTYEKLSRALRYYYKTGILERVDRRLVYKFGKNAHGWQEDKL
Particulars: protein: recombinant; tags: N-terminal GST; dsDNA, one strand shown. The method, boiled down: as §1

Assay [17] concerns the target T12, ETV3 (Homo sapiens, UniProt P41162-2 1-143).
T12 sequence: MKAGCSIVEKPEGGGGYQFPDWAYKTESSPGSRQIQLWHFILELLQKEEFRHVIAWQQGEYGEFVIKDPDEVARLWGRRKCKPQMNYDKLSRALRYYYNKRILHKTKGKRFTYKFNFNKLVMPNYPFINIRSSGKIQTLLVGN
The settings on record: protein: recombinant; tags: N-terminal GST; dsDNA, one strand shown. The method, boiled down:
as §1

Assay [18] concerns the target ETV6 (Homo sapiens, UniProt P41212 1-452). Particulars: protein: recombinant; tags: N-terminal GST; dsDNA, one strand shown. An outline of the steps: as §1

Sequence of HSF1 (Q00613 whole entry): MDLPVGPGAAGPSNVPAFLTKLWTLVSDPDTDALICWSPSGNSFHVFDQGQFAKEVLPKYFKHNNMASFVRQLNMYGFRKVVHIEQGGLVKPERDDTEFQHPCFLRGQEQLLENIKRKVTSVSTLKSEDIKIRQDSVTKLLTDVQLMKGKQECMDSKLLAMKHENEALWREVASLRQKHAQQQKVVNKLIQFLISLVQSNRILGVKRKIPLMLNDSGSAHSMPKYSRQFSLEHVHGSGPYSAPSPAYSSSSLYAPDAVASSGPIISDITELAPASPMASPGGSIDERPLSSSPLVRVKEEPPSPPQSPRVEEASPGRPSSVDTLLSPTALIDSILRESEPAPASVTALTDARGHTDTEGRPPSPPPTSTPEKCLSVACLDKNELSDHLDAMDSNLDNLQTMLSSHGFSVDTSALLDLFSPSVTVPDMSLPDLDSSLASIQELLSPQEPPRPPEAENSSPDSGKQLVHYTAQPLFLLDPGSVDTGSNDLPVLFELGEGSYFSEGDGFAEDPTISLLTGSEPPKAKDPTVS
Sequence of CRX (O43186 whole entry): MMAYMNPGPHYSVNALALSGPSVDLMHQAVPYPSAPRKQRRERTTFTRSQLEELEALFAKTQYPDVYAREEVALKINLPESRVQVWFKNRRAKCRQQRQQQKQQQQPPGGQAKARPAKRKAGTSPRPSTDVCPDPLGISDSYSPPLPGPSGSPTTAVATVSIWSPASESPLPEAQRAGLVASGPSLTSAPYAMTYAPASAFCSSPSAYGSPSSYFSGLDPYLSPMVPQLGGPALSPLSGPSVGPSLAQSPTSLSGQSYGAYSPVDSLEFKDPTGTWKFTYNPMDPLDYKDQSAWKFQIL
Sequence of ETV5 (P41161 whole entry): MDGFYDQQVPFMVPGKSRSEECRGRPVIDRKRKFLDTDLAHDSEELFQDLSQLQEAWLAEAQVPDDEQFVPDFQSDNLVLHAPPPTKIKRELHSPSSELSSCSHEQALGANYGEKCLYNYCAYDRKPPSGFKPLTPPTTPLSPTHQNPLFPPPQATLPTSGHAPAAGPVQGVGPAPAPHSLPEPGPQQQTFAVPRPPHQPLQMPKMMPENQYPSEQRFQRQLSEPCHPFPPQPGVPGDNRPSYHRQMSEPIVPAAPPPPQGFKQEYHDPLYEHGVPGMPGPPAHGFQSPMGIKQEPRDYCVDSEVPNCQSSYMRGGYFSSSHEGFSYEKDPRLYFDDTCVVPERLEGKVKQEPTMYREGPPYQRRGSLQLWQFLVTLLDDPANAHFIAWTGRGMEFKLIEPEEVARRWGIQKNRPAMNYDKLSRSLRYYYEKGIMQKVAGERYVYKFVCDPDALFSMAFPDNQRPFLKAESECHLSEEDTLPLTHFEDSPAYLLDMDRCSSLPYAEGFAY
Sequence of ELF4 (Q99607 whole entry): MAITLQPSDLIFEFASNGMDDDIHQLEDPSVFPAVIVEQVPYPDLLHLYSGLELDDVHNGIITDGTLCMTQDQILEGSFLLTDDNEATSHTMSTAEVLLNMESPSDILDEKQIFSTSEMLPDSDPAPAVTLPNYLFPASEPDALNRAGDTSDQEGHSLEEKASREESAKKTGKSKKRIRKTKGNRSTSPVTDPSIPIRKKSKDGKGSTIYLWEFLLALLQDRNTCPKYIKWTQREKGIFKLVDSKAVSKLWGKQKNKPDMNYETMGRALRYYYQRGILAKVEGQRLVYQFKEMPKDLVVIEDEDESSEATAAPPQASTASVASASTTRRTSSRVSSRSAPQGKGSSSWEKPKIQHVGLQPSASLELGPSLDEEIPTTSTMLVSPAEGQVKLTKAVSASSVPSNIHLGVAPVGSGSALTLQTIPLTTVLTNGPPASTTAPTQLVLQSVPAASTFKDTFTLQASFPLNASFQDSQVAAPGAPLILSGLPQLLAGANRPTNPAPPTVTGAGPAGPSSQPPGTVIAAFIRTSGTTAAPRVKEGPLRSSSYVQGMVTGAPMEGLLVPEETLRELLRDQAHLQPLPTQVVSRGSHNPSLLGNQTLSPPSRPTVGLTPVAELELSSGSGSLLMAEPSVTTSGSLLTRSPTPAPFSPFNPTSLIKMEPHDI
Sequence of ETV6 (P41212 whole entry): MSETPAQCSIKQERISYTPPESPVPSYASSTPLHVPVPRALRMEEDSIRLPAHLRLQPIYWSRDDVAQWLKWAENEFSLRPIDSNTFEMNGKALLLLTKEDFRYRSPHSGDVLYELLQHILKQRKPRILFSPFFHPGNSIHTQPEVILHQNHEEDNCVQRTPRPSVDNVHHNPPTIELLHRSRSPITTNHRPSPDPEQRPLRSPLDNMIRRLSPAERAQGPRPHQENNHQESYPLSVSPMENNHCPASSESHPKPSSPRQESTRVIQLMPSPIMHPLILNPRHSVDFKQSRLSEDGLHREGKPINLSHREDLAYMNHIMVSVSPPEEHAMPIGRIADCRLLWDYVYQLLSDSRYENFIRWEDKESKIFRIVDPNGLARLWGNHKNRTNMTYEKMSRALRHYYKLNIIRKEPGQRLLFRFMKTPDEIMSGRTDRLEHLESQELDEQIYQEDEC
Sequence of ETV1 (P50549 whole entry): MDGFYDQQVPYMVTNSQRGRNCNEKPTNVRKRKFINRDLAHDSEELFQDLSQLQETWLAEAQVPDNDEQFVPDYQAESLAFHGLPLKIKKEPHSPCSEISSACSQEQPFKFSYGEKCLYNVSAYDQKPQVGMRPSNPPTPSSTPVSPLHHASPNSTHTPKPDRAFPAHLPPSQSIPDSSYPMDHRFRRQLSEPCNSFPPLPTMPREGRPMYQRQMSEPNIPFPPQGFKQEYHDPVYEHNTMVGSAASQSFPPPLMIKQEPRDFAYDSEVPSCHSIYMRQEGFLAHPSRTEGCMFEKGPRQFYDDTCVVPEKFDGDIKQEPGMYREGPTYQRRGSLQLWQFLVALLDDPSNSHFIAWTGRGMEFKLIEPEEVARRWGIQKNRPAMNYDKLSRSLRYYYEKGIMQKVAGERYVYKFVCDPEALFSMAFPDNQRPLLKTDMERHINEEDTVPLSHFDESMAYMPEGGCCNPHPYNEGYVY

With AATGAT, the binding signal in assay [1] was 1.18 fold enrichment (6-mer frequency, TF over GST control); in assay [2], 1.14 fold enrichment (6-mer frequency, TF over GST control); in assay [3], 1.25 fold enrichment (6-mer frequency, TF over GST control); in assay [4], 1.1 fold enrichment (6-mer frequency, TF over GST control); in assay [5], 1.17 fold enrichment (6-mer frequency, TF over GST control); in assay [6], 1.25 fold enrichment (6-mer frequency, TF over GST control). The binding signal is 1.21 fold enrichment (6-mer frequency, TF over GST control) in [7]; 1.17 fold enrichment (6-mer frequency, TF over GST control) in assay [8]; 1.37 fold enrichment (6-mer frequency, TF over GST control) in [9]; 1.07 fold enrichment (6-mer frequency, TF over GST control) in [10]; 1.18 fold enrichment (6-mer frequency, TF over GST control) in assay [11]; 1.24 fold enrichment (6-mer frequency, TF over GST control) in assay [12]. The binding signal in assay [13] was 1.12 fold enrichment (6-mer frequency, TF over GST control); in [14], 1.13 fold enrichment (6-mer frequency, TF over GST control); in assay [15], 1.2 fold enrichment (6-mer frequency, TF over GST control); in [16] it was 1.06 fold enrichment (6-mer frequency, TF over GST control); in [17], 1.21 fold enrichment (6-mer frequency, TF over GST control); in assay [18] it was 1.24 fold enrichment (6-mer frequency, TF over GST control).

The values are drawn from article PMC7862700, “An all-to-all approach to the identification of sequence-specific readers for epigenetic DNA modifications on cytosine”.
